Targets with a hit are over-represented here; the source holds about 7,900 in all. About 0.6% of all pairs of compound and target were hits. Unmarked numbers belong to inactive results.

Sequence of UniProt Q92685 (Q92685 whole entry, looked up): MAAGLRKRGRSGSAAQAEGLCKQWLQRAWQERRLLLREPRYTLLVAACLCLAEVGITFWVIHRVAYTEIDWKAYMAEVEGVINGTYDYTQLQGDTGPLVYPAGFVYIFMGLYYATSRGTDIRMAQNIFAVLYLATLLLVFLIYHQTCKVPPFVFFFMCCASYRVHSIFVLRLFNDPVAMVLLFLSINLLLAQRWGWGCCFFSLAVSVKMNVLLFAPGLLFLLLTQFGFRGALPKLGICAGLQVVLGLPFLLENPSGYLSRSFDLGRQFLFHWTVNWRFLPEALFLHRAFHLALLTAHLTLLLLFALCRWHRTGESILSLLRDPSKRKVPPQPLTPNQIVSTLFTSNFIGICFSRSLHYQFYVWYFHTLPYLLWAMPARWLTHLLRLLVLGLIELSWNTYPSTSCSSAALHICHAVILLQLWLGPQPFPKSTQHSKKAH
Sequence of UniProt Q9NYF8 (Q9NYF8 whole entry, looked up): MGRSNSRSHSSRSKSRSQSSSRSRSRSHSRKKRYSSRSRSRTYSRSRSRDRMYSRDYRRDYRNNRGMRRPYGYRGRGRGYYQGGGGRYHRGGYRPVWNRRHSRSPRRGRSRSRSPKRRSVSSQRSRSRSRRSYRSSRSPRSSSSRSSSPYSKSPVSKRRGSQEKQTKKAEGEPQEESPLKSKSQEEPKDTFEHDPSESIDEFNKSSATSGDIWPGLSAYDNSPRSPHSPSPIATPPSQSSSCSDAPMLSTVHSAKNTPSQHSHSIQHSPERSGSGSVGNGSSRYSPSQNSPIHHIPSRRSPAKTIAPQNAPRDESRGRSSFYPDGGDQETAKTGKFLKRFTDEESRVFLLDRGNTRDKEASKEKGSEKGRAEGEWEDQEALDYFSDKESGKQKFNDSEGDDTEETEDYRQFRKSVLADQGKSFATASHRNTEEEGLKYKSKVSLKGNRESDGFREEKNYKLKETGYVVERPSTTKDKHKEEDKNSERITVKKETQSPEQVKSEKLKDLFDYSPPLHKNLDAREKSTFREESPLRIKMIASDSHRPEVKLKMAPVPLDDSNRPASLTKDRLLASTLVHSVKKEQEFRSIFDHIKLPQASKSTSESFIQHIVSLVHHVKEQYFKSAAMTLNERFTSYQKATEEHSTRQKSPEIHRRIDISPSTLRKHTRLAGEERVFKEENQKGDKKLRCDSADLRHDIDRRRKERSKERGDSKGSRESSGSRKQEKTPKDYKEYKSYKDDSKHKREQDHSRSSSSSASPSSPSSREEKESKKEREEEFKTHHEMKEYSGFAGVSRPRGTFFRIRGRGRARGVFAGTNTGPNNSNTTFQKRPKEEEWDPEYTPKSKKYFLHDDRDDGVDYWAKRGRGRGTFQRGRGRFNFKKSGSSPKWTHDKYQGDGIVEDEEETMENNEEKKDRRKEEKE
Sequence of UniProt Q9HC16 (Q9HC16 whole entry, looked up): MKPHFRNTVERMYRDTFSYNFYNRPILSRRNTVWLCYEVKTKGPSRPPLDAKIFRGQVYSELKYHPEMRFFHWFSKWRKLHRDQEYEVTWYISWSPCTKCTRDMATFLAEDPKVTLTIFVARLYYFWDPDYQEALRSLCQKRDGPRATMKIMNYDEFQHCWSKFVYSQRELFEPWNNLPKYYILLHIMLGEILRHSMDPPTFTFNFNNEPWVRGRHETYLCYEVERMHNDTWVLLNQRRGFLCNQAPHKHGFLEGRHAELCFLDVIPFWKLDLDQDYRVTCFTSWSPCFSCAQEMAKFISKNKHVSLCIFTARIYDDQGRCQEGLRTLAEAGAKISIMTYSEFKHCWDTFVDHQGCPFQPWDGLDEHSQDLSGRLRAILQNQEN
Sequence of UniProt Q9BTE6 (Q9BTE6 whole entry, looked up): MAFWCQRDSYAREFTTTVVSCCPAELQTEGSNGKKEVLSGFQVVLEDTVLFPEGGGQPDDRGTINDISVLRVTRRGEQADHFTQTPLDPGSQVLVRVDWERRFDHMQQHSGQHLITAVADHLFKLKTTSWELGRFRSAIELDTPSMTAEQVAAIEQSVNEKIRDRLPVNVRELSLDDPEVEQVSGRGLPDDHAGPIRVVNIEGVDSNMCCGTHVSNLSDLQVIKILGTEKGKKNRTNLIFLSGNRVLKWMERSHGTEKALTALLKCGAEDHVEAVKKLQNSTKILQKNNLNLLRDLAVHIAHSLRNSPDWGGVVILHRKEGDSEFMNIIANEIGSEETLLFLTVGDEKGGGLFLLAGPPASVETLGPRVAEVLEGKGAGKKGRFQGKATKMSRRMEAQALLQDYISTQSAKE
Sequence of UniProt P54886 (P54886 whole entry, looked up): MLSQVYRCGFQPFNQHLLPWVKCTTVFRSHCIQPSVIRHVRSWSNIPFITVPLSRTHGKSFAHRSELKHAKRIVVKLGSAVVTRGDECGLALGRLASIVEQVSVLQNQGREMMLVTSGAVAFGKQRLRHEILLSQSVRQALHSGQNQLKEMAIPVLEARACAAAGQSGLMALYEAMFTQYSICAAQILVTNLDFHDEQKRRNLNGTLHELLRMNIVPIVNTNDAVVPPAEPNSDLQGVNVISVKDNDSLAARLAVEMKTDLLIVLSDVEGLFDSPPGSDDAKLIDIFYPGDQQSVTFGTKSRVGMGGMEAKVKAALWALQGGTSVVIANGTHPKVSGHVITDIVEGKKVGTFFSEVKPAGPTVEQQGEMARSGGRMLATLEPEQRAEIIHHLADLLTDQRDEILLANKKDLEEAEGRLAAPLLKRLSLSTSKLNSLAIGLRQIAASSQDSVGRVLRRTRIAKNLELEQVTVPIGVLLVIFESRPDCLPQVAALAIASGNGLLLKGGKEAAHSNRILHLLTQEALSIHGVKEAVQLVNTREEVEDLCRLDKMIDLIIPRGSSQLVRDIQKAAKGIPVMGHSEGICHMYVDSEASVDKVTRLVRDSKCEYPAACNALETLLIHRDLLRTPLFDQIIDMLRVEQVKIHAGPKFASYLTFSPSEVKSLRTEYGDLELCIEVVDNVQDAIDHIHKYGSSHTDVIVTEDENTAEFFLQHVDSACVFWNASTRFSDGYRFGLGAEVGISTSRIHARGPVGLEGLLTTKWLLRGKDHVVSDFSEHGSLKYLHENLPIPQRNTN
Sequence of UniProt P30837 (P30837 whole entry, looked up): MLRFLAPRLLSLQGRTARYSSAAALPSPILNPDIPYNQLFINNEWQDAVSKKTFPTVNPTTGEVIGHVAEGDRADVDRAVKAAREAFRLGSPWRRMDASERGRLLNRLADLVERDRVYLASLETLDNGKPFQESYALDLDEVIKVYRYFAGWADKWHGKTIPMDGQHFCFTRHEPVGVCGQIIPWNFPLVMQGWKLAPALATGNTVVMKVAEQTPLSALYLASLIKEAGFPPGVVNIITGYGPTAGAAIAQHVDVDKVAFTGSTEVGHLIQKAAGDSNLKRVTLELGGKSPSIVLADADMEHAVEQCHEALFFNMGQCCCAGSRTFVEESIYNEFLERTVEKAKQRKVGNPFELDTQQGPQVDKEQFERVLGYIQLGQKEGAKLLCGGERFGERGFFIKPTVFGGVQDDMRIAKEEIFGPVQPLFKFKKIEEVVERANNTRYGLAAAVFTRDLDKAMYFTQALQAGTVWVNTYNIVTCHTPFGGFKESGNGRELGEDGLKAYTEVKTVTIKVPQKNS
Sequence of UniProt O95870 (O95870 whole entry, looked up): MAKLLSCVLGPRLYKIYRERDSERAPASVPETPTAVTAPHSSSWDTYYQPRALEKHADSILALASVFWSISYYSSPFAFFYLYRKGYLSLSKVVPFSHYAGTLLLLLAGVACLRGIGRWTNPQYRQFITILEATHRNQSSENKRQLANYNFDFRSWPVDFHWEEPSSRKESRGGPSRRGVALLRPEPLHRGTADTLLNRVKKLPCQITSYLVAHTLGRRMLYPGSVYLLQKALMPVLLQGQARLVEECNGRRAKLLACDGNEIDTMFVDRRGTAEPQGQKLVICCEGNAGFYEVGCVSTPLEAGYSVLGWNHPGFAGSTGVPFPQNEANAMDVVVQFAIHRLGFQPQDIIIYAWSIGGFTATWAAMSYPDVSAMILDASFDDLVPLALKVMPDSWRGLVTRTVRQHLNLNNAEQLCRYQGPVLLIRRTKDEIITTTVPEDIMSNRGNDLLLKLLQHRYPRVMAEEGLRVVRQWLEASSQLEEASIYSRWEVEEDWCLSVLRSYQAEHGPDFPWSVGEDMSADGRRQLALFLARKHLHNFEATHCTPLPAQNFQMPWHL
Sequence of UniProt P00966 (P00966 whole entry, looked up): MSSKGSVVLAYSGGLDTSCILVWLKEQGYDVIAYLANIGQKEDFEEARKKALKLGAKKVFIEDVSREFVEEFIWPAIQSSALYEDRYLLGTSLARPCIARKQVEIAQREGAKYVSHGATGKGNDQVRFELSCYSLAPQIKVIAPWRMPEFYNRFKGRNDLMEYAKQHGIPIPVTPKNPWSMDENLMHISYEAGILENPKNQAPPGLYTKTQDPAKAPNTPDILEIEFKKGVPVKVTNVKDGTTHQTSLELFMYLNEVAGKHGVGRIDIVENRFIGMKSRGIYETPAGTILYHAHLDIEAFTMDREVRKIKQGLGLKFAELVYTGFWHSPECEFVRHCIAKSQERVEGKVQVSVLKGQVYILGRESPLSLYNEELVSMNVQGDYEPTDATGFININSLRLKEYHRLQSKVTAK
Sequence of UniProt Q9Y3D8 (Q9Y3D8 whole entry, looked up): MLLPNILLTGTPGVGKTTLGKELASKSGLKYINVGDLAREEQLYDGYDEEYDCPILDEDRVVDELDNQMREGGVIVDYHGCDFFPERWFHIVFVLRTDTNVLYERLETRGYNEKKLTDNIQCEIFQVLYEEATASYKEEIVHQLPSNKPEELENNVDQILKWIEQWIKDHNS
Sequence of UniProt Q9UII2 (Q9UII2 whole entry, looked up): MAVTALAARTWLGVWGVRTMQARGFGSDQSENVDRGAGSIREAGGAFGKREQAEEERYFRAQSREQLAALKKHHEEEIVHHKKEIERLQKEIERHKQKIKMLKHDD
Sequence of UniProt P55957 (P55957 whole entry, looked up): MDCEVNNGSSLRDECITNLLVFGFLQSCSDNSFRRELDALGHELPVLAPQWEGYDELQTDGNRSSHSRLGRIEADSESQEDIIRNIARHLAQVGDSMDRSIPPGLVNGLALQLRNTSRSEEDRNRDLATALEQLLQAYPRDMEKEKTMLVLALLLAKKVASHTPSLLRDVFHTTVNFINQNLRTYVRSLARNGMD

Compound in the assay: c1cn2cc(-c3ccc4cn[nH]c4c3)nc(Nc3ccc(N4CCOCC4)cc3)c2n1 [entospletinib]
The assay is described as follows: log2 fold change, soluble protein after heating vs DMSO (PISA); higher = thermal stabilisation; K562 cells, 10 uM, 30 min; active = over 0.2 and 3.5 SD of the protein, either way, in both replicates (recomputed). In outline: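 Soluble protein was quantified by TMTpro 16plex LC-MS/MS after channel sums were equalised. It was obtained as the supernatant after 21,000xg for 90 min from pooled aliquots of K562 cells (2×10^6 cells/mL, 10 μM compound, 30 min) heated for 3 min across 48°C-58°C and extracted in PBS with 0.5% NP-40 at 4°C. Thermal stability values are relative to control samples and come from duplicates. They are given as log2 fold changes.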
For ALDH1B1 (UniProt P30837), the log2 fold change is -0.018. Then ATG9A (UniProt Q7Z3C6), with -0.025; and ATF1 (UniProt P18846), with -0.006. Then ATAD3A isoform 2 (UniProt Q9NVI7), with 0.024; and ARL6IP4 (UniProt Q66PJ3), with 0.034; and APOBEC3G (UniProt Q9HC16), with 0.126. Then ADD3 isoform 2 (UniProt Q9UEY8), with -0.066; and AK6 (UniProt Q9Y3D8), with -0.048; and BRD8 isoform 2 (UniProt Q9H0E9), with 0.045.

In the case of AARSD1 isoform 3 (UniProt Q9BTE6), the log2 fold change was -0.066. The figure for ALDH18A1 (UniProt P54886) is -0.246; for BLVRB (UniProt P30043) it is 0.069. The figure for ASS1 (UniProt P00966) is 0.096. The figure for ANP32E (UniProt Q9BTT0) is 0; for BID isoform 2 (UniProt P55957) it is 0.025; for ARMC10 (UniProt Q8N2F6) it is -0.001. Turning to BCL9L (UniProt Q86UU0), the log2 fold change is -0.027. Then ALG3 (UniProt Q92685), with 0.049. Then BCLAF1 (UniProt Q9NYF8), with 0.075.

As to ABHD16A (UniProt O95870), the log2 fold change was 0.002.

Turning to BOP1 (UniProt Q14137), the log2 fold change is -0.063. For the target ATP5IF1 (UniProt Q9UII2), the log2 fold change was 0.057.

For the origin of these results see the supplement of paper PMC10849652.
